Experimental data taken from ChEMBL document CHEMBL1961873, “Compounds: GSK PKIS; Assays: Nanosyn kinase panel” (2012).

How the values were obtained:
[1] = target: Calcium/calmodulin-dependent protein kinase type II subunit alpha (Homo sapiens) (UniProt Q9UQM7); settings: at 1 µM;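 further: reported value is a mean percent inhibition of CAMK2A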
[2] = target: Calcium/calmodulin-dependent protein kinase type II subunit delta (Homo sapiens) (UniProt Q13557); settings: at 0.1 µM
[3] = target: Calcium/calmodulin-dependent protein kinase type II subunit delta (Homo sapiens) (UniProt Q13557); settings: at 1 µM
[4] = target: T1, Calcium/calmodulin-dependent protein kinase type IV (Homo sapiens) (UniProt Q16566); settings: at 0.1 µM
T1 sequence (whole entry): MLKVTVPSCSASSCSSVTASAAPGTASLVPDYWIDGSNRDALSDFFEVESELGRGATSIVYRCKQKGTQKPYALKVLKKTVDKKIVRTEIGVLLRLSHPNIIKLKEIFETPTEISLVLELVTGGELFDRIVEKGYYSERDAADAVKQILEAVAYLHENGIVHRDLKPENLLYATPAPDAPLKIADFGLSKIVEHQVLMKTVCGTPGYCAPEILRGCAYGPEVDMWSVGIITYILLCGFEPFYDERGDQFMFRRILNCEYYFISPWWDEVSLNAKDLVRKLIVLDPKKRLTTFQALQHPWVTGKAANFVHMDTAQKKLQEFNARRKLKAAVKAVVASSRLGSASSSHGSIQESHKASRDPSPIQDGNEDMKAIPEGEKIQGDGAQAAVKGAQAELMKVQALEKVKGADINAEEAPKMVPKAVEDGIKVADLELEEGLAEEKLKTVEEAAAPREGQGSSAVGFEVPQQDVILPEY

[5] = target: T1, Calcium/calmodulin-dependent protein kinase type IV (Homo sapiens); settings: at 1 µM
[6] = target: T2, Serine/threonine-protein kinase Chk1 (Homo sapiens) (UniProt O14757); settings: at 0.1 µM
T2 sequence (whole entry): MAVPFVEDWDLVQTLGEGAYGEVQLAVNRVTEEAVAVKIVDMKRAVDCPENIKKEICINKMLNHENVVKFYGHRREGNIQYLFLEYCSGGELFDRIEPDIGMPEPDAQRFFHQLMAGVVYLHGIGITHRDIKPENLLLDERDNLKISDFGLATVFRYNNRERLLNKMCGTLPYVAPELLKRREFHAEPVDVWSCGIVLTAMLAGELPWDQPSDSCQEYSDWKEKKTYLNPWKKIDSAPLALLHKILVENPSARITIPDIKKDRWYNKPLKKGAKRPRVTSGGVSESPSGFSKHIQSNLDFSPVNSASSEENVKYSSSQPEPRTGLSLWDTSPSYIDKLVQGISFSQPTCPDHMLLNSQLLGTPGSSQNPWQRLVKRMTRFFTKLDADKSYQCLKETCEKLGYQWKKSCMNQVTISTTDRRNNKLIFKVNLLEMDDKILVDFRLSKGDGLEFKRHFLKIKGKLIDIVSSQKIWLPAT

[7] = target: T2, Serine/threonine-protein kinase Chk1 (Homo sapiens); settings: at 1 µM
[8] = target: Serine/threonine-protein kinase Chk2 (Homo sapiens) (UniProt O96017); settings: at 0.1 µM
[9] = target: Serine/threonine-protein kinase Chk2 (Homo sapiens) (UniProt O96017); settings: at 1 µM
[10] = target: Death-associated protein kinase 1 (Homo sapiens) (UniProt P53355); settings: at 0.1 µM
[11] = target: Death-associated protein kinase 1 (Homo sapiens) (UniProt P53355); settings: at 1 µM
[12] = target: T3, Serine/threonine-protein kinase DCLK2 (Homo sapiens) (UniProt Q8N568); settings: at 0.1 µM
T3 sequence (whole entry): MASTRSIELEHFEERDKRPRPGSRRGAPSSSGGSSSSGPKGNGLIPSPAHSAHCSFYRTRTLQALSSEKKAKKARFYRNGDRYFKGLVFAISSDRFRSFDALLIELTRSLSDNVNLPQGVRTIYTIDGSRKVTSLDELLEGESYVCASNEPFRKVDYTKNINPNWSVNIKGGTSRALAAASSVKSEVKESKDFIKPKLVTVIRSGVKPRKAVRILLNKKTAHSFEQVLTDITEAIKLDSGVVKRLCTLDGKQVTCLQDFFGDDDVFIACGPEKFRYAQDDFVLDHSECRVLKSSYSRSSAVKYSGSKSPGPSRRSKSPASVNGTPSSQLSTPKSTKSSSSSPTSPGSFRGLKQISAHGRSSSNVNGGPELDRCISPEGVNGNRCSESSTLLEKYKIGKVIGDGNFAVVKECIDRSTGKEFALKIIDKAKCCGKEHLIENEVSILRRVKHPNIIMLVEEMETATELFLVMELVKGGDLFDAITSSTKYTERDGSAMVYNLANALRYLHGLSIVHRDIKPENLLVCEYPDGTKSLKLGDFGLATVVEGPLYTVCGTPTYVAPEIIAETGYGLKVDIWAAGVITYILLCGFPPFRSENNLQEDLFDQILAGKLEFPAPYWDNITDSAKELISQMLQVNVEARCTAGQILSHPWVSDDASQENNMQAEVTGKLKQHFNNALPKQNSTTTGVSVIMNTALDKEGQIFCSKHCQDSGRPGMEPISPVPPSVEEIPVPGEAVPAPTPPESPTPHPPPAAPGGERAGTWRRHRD

[13] = target: T3, Serine/threonine-protein kinase DCLK2 (Homo sapiens); settings: at 1 µM
[14] = target: MAP kinase-activated protein kinase 2 (Homo sapiens) (UniProt P49137); settings: at 0.1 µM
[15] = target: MAP kinase-activated protein kinase 2 (Homo sapiens) (UniProt P49137); settings: at 1 µM
[16] = target: MAP kinase-activated protein kinase 3 (Homo sapiens) (UniProt Q16644); settings: at 0.1 µM
[17] = target: MAP kinase-activated protein kinase 3 (Homo sapiens) (UniProt Q16644); settings: at 1 µM
[18] = target: Serine/threonine-protein kinase MARK1 (Homo sapiens) (UniProt Q9P0L2); settings: at 0.1 µM
[19] = target: Serine/threonine-protein kinase MARK1 (Homo sapiens) (UniProt Q9P0L2); settings: at 1 µM
[20] = target: MAP/microtubule affinity-regulating kinase 3 (Homo sapiens) (UniProt P27448); settings: at 0.1 µM;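 further: mean percent inhibition of MARK3 kinase activity, measured within the GSK PKIS screening panel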
Sequence of MAP/microtubule affinity-regulating kinase 3 (Homo sapiens) (P27448 whole entry, looked up): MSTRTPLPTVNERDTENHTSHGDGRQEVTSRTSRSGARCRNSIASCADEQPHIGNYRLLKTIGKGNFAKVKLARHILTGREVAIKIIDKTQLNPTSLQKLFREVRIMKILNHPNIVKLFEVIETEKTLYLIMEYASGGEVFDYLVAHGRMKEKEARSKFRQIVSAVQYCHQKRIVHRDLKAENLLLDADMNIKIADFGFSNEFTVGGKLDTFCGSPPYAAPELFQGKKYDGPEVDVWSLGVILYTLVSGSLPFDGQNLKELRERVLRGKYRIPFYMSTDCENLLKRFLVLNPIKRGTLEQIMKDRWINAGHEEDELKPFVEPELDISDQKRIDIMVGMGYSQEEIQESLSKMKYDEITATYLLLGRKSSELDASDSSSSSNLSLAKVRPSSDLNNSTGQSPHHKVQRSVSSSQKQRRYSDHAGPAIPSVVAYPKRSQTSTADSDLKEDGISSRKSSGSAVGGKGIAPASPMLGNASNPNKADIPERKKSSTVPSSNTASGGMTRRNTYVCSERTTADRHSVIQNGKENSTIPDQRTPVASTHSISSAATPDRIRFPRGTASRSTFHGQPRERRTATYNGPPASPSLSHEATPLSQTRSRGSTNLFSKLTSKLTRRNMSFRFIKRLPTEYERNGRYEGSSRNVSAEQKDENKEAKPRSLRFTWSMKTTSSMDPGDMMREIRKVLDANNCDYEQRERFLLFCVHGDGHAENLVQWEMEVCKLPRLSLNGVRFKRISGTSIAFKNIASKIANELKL

Sequence of Serine/threonine-protein kinase Chk2 (Homo sapiens) (O96017 whole entry): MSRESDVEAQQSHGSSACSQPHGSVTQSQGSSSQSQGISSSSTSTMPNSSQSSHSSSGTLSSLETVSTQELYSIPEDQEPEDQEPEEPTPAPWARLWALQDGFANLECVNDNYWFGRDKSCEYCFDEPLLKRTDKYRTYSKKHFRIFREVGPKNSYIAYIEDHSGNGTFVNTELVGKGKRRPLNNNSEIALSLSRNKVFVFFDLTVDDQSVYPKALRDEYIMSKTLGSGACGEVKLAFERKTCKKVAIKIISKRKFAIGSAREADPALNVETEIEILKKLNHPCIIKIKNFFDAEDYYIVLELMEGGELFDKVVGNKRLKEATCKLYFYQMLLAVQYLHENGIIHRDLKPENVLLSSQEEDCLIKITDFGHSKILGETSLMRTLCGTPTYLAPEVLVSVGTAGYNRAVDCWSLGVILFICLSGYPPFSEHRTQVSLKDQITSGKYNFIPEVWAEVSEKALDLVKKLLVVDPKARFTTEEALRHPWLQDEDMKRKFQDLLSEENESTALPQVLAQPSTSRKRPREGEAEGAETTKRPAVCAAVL
Sequence of Serine/threonine-protein kinase MARK1 (Homo sapiens) (Q9P0L2 whole entry, looked up): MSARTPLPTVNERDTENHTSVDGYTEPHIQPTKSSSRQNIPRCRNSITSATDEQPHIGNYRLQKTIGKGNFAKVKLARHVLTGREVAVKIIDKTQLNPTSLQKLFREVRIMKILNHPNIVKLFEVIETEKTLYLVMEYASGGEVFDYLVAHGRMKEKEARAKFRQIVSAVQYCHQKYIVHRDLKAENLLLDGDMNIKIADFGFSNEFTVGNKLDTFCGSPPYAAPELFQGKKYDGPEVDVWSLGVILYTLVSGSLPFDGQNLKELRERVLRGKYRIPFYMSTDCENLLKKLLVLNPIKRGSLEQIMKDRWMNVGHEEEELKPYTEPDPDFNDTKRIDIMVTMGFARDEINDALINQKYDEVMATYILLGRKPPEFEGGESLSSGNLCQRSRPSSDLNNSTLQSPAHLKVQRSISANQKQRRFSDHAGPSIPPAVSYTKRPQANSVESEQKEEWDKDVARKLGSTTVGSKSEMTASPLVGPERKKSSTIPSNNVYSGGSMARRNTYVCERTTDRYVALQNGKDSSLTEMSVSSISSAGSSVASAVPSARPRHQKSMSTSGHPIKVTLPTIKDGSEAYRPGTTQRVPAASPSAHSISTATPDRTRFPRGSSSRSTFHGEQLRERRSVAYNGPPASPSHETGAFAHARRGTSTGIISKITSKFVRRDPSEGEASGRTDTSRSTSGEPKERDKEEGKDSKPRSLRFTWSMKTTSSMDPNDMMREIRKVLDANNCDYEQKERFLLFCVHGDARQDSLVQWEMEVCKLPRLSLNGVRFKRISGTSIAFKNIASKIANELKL
Sequence of Calcium/calmodulin-dependent protein kinase type II subunit delta (Homo sapiens) (Q13557 whole entry): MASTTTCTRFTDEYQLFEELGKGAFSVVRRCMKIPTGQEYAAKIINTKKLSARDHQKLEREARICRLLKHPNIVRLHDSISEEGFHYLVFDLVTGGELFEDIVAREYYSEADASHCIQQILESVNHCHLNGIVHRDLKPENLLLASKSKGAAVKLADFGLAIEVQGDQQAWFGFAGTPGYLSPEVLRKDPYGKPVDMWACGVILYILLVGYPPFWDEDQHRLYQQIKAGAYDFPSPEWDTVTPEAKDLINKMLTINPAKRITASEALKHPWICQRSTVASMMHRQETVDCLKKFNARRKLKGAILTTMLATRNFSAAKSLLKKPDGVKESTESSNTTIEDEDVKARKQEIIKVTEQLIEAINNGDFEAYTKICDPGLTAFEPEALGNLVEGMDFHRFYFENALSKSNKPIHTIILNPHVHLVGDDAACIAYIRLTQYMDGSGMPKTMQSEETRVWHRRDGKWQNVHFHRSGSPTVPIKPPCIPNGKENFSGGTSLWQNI
Sequence of Calcium/calmodulin-dependent protein kinase type II subunit alpha (Homo sapiens) (Q9UQM7 whole entry): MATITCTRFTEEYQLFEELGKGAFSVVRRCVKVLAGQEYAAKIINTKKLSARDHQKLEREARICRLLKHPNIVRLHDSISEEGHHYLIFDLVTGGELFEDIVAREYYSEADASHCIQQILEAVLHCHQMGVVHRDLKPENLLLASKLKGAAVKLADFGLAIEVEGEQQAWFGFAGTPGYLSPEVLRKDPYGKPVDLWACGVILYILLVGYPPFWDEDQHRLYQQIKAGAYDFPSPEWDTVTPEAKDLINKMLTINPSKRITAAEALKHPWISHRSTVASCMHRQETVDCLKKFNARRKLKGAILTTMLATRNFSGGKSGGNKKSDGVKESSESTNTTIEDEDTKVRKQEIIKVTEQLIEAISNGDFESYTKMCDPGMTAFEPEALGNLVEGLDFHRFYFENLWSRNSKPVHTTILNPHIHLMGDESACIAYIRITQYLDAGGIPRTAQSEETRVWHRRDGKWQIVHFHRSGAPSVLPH
Sequence of MAP kinase-activated protein kinase 3 (Homo sapiens) (Q16644 whole entry, looked up): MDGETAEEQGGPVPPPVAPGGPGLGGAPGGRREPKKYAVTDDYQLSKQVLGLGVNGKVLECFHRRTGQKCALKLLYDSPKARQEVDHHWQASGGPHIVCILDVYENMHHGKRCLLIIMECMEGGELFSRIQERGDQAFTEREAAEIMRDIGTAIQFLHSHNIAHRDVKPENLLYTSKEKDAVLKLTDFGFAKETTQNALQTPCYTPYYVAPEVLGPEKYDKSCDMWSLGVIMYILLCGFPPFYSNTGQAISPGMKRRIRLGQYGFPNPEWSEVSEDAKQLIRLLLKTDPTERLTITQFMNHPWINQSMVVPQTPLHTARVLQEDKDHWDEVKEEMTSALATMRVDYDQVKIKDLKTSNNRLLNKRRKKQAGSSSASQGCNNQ
Sequence of MAP kinase-activated protein kinase 2 (Homo sapiens) (P49137 whole entry, looked up): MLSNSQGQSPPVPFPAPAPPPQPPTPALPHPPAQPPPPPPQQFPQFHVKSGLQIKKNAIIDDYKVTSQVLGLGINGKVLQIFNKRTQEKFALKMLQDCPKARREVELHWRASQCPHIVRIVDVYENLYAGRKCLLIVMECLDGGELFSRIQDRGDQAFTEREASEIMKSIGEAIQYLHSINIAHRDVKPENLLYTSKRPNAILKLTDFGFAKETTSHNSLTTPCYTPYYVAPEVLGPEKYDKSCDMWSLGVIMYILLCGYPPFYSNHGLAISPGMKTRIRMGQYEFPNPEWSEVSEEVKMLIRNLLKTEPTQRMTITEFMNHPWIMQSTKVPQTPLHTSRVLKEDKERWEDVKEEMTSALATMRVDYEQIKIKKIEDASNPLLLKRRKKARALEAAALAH

| SMILES | inhibition [1] | inhibition [2] | inhibition [3] | inhibition [4] | inhibition [5] | inhibition [6] | inhibition [7] | inhibition [8] | inhibition [9] | inhibition [10] | inhibition [11] | inhibition [12] | inhibition [13] | inhibition [14] | inhibition [15] | inhibition [16] | inhibition [17] | inhibition [18] | inhibition [19] | inhibition [20] |
| --- | --- | --- | --- | --- | --- | --- | --- | --- | --- | --- | --- | --- | --- | --- | --- | --- | --- | --- | --- | --- |
| c1ccc(-c2nc3n(c2-c2ccc4c(c2)OCO4)CCC3)nc1 | 0.36% | 1.63% | 0.93% | 0.61% | -0.72% | 3.23% | 3.51% | -0.09% | 0.94% | 1.93% | 1.91% | 0.33% | 2.8% | 1.38% | 1.27% | 3.55% | 3.33% | 1.87% | 4.07% | 2.01% |
| Cc1ccc2c(-c3ccnc(Nc4ccccc4)n3)c(-c3ccc(F)cc3)nn2n1 | 4.16% | 3.9% | 4.15% | -0.02% | 1.87% | 2.71% | 4.19% | 2.15% | 2.4% | 3.42% | 5.85% | 1.21% | 1.97% | 1.27% | 1.49% | 32.5% | 36% | 2.17% | 2.96% | 3.81% |
| COc1cc2c(cc1Nc1nc(Nc3ccsc3C(N)=O)c3cc[nH]c3n1)N(C(=O)CN(C)C)CCC2(C)C | 10.5% | 7.45% | 25.7% | 3.29% | 19.9% | -0.75% | -2.52% | 0.76% | 21.1% | -1.5% | 5.25% | 1.46% | 5.94% | -0.48% | -0.86% | -0.72% | -0.02% | 6.98% | 11.9% | 5.88% |
| CC(C)COC(=O)c1ccc2c(c1)/C(=C/Nc1ccc(S(N)(=O)=O)cc1)C(=O)N2 | 17.5% | 4.43% | 36.7% | 1.85% | 3.51% | 0.91% | 18.1% | -0.46% | 13.5% | -2.01% | 3.08% | -2.21% | 10.2% | -0.97% | -1.28% | -2.74% | -2.61% | 42.7% | 87.1% | 33.3% |
| COc1ccc(-c2oc3ncnc(N)c3c2-c2ccc(NC(=O)Nc3cc(C(F)(F)F)ccc3F)cc2)cc1 | 16.9% | 6.01% | 21.5% | 0.6% | 13.4% | 8.35% | 6.88% | 2.06% | 3.88% | 5.33% | 4.78% | 1.65% | 6.21% | 2.26% | 2.83% | 4.08% | 16.3% | 3.02% | 6.8% | 0.75% |
| Fc1ccc(-c2nn3ccccc3c2-c2ccncc2)cc1 | 0.25% | 0.43% | 2.99% | 1.16% | 1.98% | 0.22% | -0.04% | -0.38% | 0.19% | 0.72% | 0.99% | 1.01% | -2.66% | 0.22% | 0% | 14.4% | 28.4% | 1.76% | 2.2% | 1% |
| COc1cc(/C=N/Nc2ncnc3[nH]ncc23)ccc1O | 5.41% | 2.57% | 11.4% | -0.14% | -0.84% | 26.1% | 66.1% | 4.23% | 23.8% | 4.22% | 4.2% | 1.49% | 1.35% | 2.01% | 2.3% | 2.87% | 4% | 7.13% | 35.7% | 7.13% |
